Experiments:
Assay in all cases: DAPPL (digital affinity profiling via proximity ligation, sequencing); 10 mM Tris-HCl pH 7.5, 50 mM NaCl, 1 mM DTT, 4% glycerol, room temperature, 30 min; GST-TFs on glutathione beads, 16-mer random dsDNA library, 0.1% formaldehyde crosslink after washing; high values mean tight binding
FEV = target: T1, FEV (Homo sapiens, UniProt Q99581 1-238); details: protein: recombinant; tags: N-terminal GST; dsDNA, one strand shown
T1 sequence: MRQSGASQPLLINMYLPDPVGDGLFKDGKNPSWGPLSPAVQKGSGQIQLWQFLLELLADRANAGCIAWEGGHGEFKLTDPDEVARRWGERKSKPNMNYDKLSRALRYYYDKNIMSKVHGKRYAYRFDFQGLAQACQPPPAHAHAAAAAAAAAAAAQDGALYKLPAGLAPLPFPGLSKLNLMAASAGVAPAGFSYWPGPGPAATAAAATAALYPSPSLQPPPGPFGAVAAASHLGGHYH
Outline: (§1)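 GST fusions of human transcription factors were expressed in yeast and captured with glutathione beads. Once given DNA barcodes and pooled alongside a tag-only sample, they were incubated for 30 min at room temperature with 200 nmole of a random double-stranded 16-mer DNA library in Tris/NaCl/DTT/glycerol buffer, then washed, crosslinked (0.1% formaldehyde), proximity-ligated, PCR-amplified and sequenced on an Illumina NextSeq500. The binding signal of each hexamer is its read frequency for a factor divided by its frequency for the tag-only sample.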

ETV5 = ETV5 (Homo sapiens, UniProt P41161 1-510); details: protein: recombinant; tags: N-terminal GST; dsDNA, one strand shown
Outline: as §1

HSF1 = HSF1 (Homo sapiens, UniProt Q00613 1-529); details: protein: recombinant; tags: N-terminal GST; chain copies: 3; dsDNA, one strand shown
Outline: as §1

SPIC = target: T2, SPIC (Homo sapiens, UniProt Q8N5J4 1-248); details: protein: recombinant; tags: N-terminal GST; dsDNA, one strand shown
T2 sequence: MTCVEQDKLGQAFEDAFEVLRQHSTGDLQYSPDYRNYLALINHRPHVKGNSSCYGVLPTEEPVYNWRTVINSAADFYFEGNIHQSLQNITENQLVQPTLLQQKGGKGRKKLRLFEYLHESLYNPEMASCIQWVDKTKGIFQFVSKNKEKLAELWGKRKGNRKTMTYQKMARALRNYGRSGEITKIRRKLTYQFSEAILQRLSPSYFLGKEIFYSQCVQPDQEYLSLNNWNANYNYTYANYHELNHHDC
Outline: as §1

ELF4 = ELF4 (Homo sapiens, UniProt Q99607 1-663); details: protein: recombinant; tags: N-terminal GST; dsDNA, one strand shown
Outline: as §1

ELK4 = target: T3, ELK4 (Homo sapiens, UniProt P28324-2 1-405); details: protein: recombinant; tags: N-terminal GST; dsDNA, one strand shown
T3 sequence: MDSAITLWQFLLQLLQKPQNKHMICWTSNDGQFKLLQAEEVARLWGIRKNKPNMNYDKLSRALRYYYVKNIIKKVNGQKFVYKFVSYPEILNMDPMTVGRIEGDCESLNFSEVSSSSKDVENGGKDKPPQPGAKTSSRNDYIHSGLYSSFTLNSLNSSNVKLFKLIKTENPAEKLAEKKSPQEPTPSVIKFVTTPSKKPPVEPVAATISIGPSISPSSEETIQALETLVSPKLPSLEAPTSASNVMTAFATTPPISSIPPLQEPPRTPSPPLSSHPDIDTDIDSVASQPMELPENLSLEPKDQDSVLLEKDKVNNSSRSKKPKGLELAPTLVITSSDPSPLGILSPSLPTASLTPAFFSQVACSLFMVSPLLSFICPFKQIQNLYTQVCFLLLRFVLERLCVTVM
Outline: as §1

ETV2 = target: T4, ETV2 (Homo sapiens, UniProt O00321 1-342); details: protein: recombinant; tags: N-terminal GST; dsDNA, one strand shown
T4 sequence: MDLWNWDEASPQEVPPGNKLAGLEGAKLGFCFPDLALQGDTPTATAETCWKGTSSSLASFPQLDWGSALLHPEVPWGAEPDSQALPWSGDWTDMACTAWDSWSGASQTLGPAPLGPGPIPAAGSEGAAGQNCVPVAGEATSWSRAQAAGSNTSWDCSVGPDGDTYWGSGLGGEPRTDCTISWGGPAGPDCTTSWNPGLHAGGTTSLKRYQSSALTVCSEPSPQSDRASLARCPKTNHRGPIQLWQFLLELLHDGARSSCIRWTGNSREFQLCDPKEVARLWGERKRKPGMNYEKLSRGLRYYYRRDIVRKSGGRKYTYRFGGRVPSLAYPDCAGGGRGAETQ
Outline: as §1

ELF3 = target: T5, ELF3 (Homo sapiens, UniProt P78545 1-371); details: protein: recombinant; tags: N-terminal GST; dsDNA, one strand shown
T5 sequence: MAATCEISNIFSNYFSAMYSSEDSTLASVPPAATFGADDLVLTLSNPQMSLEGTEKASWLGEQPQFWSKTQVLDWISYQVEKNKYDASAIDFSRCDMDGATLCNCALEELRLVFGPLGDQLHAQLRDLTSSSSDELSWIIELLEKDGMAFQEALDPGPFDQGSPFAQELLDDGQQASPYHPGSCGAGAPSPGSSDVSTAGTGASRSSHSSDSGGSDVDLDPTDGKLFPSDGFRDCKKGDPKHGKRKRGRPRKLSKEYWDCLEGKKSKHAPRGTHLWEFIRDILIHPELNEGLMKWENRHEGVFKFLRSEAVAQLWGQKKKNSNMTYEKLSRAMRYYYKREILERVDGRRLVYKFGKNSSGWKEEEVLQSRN
Outline: as §1

CRX = CRX (Homo sapiens, UniProt O43186 1-299); details: protein: recombinant; tags: N-terminal GST; dsDNA, one strand shown
Outline: as §1

ETV1 = ETV1 (Homo sapiens, UniProt P50549 1-477); details: protein: recombinant; tags: N-terminal GST; dsDNA, one strand shown
Outline: as §1

ERF = target: T6, ERF (Homo sapiens, UniProt P50548 1-548); details: protein: recombinant; tags: N-terminal GST; dsDNA, one strand shown
T6 sequence: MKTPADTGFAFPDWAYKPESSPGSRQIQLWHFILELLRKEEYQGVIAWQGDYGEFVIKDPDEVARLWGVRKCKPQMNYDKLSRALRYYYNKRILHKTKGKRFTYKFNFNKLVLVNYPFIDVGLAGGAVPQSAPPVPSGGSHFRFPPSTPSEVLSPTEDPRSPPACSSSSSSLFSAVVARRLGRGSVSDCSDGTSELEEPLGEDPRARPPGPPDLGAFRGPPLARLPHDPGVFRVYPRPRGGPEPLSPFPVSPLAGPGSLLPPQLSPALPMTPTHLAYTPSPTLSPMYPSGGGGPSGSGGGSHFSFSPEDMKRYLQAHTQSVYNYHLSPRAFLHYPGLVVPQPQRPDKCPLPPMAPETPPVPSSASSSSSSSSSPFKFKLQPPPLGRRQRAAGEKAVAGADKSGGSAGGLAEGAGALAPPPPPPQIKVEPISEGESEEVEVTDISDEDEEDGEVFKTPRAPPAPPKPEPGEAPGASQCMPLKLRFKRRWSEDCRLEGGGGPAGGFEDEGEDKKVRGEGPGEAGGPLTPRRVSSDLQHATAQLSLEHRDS
Outline: as §1

ETV3L = target: T7, ETV3L (Homo sapiens, UniProt Q6ZN32 1-361); details: protein: recombinant; tags: N-terminal GST; dsDNA, one strand shown
T7 sequence: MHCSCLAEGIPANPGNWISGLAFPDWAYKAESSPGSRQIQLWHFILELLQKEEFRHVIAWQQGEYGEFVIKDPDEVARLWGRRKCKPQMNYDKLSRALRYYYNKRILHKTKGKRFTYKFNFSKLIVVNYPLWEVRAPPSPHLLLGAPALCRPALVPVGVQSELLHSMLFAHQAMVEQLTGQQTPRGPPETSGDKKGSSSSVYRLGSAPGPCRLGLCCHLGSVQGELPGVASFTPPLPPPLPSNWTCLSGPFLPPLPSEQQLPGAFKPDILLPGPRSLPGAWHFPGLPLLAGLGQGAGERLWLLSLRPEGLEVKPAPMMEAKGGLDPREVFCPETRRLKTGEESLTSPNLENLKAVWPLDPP
Outline: as §1

ETS2 = target: T8, ETS2 (Homo sapiens, UniProt P15036 1-469); details: protein: recombinant; tags: N-terminal GST; dsDNA, one strand shown
T8 sequence: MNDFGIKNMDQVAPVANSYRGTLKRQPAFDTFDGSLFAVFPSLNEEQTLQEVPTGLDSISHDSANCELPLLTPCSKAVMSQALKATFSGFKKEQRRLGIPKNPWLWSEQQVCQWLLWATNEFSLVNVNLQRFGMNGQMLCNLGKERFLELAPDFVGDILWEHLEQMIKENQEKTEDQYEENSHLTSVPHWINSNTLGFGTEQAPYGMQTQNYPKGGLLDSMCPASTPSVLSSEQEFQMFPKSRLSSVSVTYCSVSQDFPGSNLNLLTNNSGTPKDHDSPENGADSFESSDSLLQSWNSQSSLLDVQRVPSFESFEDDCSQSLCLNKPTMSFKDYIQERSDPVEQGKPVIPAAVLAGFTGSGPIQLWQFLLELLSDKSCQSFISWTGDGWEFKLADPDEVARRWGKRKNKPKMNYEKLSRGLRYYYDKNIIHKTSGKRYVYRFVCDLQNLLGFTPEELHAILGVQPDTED
Outline: as §1

SPDEF = target: T9, SPDEF (Homo sapiens, UniProt O95238 1-335); details: protein: recombinant; tags: N-terminal GST; dsDNA, one strand shown
T9 sequence: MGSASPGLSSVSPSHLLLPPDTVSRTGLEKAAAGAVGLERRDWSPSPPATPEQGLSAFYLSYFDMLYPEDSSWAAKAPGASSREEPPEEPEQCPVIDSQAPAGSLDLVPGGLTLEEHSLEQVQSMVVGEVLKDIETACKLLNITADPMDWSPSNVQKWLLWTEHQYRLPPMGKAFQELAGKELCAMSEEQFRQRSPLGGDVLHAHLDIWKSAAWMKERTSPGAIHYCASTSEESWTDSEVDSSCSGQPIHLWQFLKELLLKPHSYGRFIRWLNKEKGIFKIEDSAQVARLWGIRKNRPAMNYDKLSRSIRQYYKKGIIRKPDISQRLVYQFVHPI
Outline: as §1

ETV7 = target: T10, ETV7 (Homo sapiens, UniProt Q9Y603 1-341); details: protein: recombinant; tags: N-terminal GST; dsDNA, one strand shown
T10 sequence: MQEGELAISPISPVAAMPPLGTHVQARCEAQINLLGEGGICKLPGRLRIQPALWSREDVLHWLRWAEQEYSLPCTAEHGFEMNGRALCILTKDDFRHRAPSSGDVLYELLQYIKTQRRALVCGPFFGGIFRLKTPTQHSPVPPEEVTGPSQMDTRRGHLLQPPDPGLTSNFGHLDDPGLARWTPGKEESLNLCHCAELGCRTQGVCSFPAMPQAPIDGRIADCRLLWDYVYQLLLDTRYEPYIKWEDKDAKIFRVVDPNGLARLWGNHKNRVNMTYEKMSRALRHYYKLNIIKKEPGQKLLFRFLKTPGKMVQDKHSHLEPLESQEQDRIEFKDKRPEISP
Outline: as §1

ELF5 = target: T11, ELF5 (Homo sapiens, UniProt Q9UKW6-2 1-255); details: protein: recombinant; tags: N-terminal GST; dsDNA, one strand shown
T11 sequence: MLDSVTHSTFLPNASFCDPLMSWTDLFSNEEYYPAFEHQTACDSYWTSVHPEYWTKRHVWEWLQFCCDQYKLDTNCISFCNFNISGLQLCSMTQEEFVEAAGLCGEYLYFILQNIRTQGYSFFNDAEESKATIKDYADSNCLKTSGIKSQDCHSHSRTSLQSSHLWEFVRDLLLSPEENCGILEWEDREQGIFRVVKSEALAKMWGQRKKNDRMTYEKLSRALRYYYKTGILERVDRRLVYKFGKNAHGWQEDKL
Outline: as §1

ETV3 = target: T12, ETV3 (Homo sapiens, UniProt P41162-2 1-143); details: protein: recombinant; tags: N-terminal GST; dsDNA, one strand shown
T12 sequence: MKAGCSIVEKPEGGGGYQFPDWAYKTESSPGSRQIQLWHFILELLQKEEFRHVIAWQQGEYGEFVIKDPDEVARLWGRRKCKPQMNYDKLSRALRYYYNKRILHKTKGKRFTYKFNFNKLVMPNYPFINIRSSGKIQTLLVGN
Outline: as §1

ETV6 = ETV6 (Homo sapiens, UniProt P41212 1-452); details: protein: recombinant; tags: N-terminal GST; dsDNA, one strand shown
Outline: as §1

Chain of ETV6 (P41212 whole entry): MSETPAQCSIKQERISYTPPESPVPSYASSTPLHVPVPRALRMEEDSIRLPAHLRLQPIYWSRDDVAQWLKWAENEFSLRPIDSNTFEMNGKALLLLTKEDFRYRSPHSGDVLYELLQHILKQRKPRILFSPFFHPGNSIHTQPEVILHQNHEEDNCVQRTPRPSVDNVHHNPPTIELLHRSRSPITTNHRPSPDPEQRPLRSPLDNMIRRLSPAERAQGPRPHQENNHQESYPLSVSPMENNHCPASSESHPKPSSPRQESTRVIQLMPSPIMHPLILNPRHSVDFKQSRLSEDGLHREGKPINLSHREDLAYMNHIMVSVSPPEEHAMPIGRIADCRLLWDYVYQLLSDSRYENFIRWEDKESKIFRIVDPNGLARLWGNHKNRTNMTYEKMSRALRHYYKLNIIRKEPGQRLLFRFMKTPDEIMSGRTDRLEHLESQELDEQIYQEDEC
Chain of ETV5 (P41161 whole entry): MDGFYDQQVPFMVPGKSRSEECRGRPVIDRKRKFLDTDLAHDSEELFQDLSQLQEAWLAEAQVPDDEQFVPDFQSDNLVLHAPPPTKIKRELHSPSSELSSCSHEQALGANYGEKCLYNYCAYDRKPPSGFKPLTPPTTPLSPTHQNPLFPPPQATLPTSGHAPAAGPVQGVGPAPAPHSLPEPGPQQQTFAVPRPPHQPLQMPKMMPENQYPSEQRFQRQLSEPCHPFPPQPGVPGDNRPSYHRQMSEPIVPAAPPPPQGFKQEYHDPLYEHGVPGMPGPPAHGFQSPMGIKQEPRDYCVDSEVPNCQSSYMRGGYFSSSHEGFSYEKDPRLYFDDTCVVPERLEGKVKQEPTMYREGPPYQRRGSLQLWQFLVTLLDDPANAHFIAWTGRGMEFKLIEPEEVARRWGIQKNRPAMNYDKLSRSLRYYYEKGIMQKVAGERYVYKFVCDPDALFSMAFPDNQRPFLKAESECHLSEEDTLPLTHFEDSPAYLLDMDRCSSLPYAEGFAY
Chain of CRX (O43186 whole entry): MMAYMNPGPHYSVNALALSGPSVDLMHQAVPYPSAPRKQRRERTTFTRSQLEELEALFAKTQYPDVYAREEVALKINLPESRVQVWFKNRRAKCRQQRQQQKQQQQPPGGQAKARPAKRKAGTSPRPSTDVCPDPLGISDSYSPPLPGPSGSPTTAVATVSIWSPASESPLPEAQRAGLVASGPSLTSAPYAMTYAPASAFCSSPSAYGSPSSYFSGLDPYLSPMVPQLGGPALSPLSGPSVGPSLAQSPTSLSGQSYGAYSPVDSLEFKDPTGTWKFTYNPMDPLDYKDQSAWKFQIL
Chain of ETV1 (P50549 whole entry): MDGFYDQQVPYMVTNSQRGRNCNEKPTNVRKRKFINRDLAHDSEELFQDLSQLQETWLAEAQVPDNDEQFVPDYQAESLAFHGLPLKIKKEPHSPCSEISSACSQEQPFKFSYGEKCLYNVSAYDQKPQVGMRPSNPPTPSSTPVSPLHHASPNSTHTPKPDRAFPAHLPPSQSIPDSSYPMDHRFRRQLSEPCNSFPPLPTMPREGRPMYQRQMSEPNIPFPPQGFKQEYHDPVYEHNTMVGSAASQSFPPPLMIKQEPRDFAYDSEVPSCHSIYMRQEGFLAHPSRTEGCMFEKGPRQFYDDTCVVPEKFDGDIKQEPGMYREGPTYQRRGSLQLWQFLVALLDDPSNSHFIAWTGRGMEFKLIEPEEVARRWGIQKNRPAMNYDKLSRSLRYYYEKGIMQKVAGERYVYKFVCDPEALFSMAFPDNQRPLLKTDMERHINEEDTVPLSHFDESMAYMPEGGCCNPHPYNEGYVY
Chain of HSF1 (Q00613 whole entry): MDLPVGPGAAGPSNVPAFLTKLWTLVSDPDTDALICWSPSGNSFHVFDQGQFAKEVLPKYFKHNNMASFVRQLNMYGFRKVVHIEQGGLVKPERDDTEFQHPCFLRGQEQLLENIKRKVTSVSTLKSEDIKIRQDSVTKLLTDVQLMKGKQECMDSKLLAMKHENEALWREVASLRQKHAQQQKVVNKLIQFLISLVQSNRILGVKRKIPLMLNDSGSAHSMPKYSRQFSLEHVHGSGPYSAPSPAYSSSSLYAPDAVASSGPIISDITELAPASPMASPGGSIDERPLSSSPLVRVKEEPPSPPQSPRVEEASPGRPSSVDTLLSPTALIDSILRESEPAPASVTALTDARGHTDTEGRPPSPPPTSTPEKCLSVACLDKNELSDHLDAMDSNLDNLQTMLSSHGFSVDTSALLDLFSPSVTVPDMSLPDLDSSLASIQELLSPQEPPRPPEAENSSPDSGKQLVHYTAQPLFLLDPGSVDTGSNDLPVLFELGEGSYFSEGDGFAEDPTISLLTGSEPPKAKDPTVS
Chain of ELF4 (Q99607 whole entry): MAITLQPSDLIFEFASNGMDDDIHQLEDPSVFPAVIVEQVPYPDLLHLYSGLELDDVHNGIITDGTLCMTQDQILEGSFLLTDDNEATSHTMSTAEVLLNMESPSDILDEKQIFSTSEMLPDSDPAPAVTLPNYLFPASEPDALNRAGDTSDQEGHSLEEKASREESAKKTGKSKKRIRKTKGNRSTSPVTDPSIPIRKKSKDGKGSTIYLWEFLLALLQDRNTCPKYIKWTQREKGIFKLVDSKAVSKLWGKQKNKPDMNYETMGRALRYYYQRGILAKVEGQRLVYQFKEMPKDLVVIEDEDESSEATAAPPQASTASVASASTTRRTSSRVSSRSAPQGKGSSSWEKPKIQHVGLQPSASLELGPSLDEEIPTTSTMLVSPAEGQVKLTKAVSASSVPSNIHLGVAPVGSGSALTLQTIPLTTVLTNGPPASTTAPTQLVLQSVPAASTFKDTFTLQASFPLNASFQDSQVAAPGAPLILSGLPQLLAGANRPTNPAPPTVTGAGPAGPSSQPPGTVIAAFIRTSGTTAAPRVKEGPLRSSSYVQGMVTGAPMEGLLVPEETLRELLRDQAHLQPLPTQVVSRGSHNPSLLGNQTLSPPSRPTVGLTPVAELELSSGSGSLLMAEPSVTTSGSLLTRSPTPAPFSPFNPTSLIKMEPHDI

CTCCCG
binding signal (FEV): 1.61 fold enrichment (6-mer frequency, TF over GST control)
binding signal (ETV5): 1.59 fold enrichment (6-mer frequency, TF over GST control)
binding signal (HSF1): 1.5 fold enrichment (6-mer frequency, TF over GST control)
binding signal (SPIC): 1.77 fold enrichment (6-mer frequency, TF over GST control)
binding signal (ELF4): 1.68 fold enrichment (6-mer frequency, TF over GST control)
binding signal (ELK4): 1.46 fold enrichment (6-mer frequency, TF over GST control)
binding signal (ETV2): 1.25 fold enrichment (6-mer frequency, TF over GST control)
binding signal (ELF3): 1.69 fold enrichment (6-mer frequency, TF over GST control)
binding signal (CRX): 1.27 fold enrichment (6-mer frequency, TF over GST control)
binding signal (ETV1): 1.5 fold enrichment (6-mer frequency, TF over GST control)
binding signal (ERF): 1.42 fold enrichment (6-mer frequency, TF over GST control)
binding signal (ETV3L): 1.43 fold enrichment (6-mer frequency, TF over GST control)
binding signal (ETS2): 1.52 fold enrichment (6-mer frequency, TF over GST control)
binding signal (SPDEF): 1.65 fold enrichment (6-mer frequency, TF over GST control)
binding signal (ETV7): 1.73 fold enrichment (6-mer frequency, TF over GST control)
binding signal (ELF5): 1.74 fold enrichment (6-mer frequency, TF over GST control)
binding signal (ETV3): 1.53 fold enrichment (6-mer frequency, TF over GST control)
binding signal (ETV6): 1.57 fold enrichment (6-mer frequency, TF over GST control)

— article PMC7862700, “An all-to-all approach to the identification of sequence-specific readers for epigenetic DNA modifications on cytosine”
